# Bioassay records (PubChem)
# Bcl-xL primary: inhibitors of human Bcl-xL. inhibition, % at 10.9 µM. Q07817. GST-Bcl-xL / FITC-Bim BH3 peptide fluorescence polarization. AID 2129. actives 0.7% (n = 320,000);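 active means inhibition above the mean of all tested compounds plus 3 SD, cutoff set per campaign, cut at about 30% in these data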;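 further: 0% = DMSO wells and 100% = unlabeled Bim-BH3 peptide competitor; inhibitors lower millipolarization by displacing the labeled peptide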
# RTF Ca sens inh: cardiac RTF calcium desensitization; P19429+P45379; IANBD-labeled cardiac RTF, Ca2+ fluorescence; inhibition, % at 7.15 µM; actives 0.12% (n = 340,000); AID 493244;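 active means inhibition above the mean inhibition of all tested compounds plus 3 SD, cut at about 17% in these data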;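 further: assay run at fixed EC70 calcium of 1.6 mM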
# E coli Lon inh: E. coli protease La inhibition; P0A9M0; purified E. coli Lon protease, fluorescence polarization; inhibition, % at 7.94 µM; actives 0.42% (n = 360,000); in the data active means inhibition above about 13%, passing the limit was not always enough;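 further: 0% = enzyme with probe and DMSO and 100% = no enzyme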
# cardiac RTF act: cardiac RTF calcium sensitization. P19429+P45379. IANBD-labeled TnC RTF fluorescence at EC20 calcium; 0% EC20 calcium, 100% full calcium. activation, % at 7.2 µM. actives 0.24% (n = 340,000). AID 493008;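 active means activation above the mean over all tested compounds plus 3 SD, cut at about 30% in these data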;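 further: rise in fluorescence read as greater calcium sensitivity of cardiac thin filaments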
# GLD-1 TGE inh: GLD-1-TGE RNA interaction inhibition (C. elegans). AID 2280. actives 0.44% (n = 320,000). purified GLD-1 + fluorescein TGE RNA, fluorescence polarization. inhibition, % at 5.96 µM. Q17339;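 active means percent inhibition above a per-plate cutoff, the plate mean of test compounds plus 3 SD, cut at about 30% in these data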;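 further: 0% = DMSO wells with GLD-1 and probe and 100% = wells lacking GLD-1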
# Target sequence (Q17339 whole entry, looked up): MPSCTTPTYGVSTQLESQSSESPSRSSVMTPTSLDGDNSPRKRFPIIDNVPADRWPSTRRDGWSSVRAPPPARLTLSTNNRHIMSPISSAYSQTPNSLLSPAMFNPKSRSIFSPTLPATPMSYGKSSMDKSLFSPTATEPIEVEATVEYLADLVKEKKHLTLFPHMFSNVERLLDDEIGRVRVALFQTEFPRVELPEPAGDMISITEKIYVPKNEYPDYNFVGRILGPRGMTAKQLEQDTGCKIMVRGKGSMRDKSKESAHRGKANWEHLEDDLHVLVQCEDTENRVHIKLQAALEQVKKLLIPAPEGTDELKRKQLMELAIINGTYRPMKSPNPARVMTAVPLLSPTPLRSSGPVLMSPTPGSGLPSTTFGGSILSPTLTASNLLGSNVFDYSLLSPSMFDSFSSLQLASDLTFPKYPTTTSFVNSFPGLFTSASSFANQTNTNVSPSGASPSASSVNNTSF
# Numbers without * were called inactive; i = inactive; . = no result shown; + = active, no number. Compounds with a hit are over-represented: about 1.2% of the library has one in this group of screens.
SMILES,Bcl-xL primary,RTF Ca sens inh,E coli Lon inh,cardiac RTF act,GLD-1 TGE inh
N#Cc1c(Cn2cncn2)nc(=O)n(-c2ccc(Cl)cc2)c1N,3,-1,-1,0,13
COc1ccc(-n2cc(-c3ccccc3)[n+]3c2CCCCC3)cc1,4,-3,1,3,-3
COc1cc2c(cc1OC)CC(C(=O)NCc1ccccc1)NC2 (stereo not given),1,-2,2,2,3
COc1ccc(N2CCN(CC(O)COCCOc3ccc(Br)cc3)CC2)cc1 (stereo not given),3,-14,-20,9,3
Cc1ccc(NC(=S)N/N=C2\CC(C)(C)Oc3ccc(O)cc32)cc1,2,-5,2,4,5
O=c1[nH]c2ccc(N=Cc3c(O)ccc4cc(Br)ccc34)cc2[nH]1,.,-13,-148,30*,.
CCCN1C(=O)/C(=C/c2ccc(N3CCOCC3)cc2)NC1=S,-99,-26,-224,22,-98
NS(=O)(=O)c1ccc(CNC(=O)c2cc(-c3ccccn3)nc3ccc(Cl)cc23)cc1,41*,-16,-9,3,14
Cn1c(CNc2ccc(Cl)cc2)nc2ccccc21,4,-2,-5,-1,3
NC(=O)c1c(NC(=O)c2ccccc2)sc2c1CCN(Cc1ccccc1)C2,-41,-34,-169,49*,-121
CC1=CC2=C(OC1N(C)C)c1cccc3cccc(c13)C2=O (stereo not given),122*,-17,64*,7,110*
CCOc1ccc(/C=C2/SC(=O)NC2=S)cc1,48*,-87,-5,-3,67*
Cc1c(O)c2c3c(cccc3c1O)C(=O)N(c1ccccc1)C2=O,91*,-31,-14,52*,82*
CCOC(=O)c1ccccc1NC(=O)N1CCn2c(C)ccc2C1CC (stereo not given),62*,-12,4,14,33*
COc1ccc(NC(=O)CN(C)CC(=O)Nc2ccc(Cl)cc2F)cc1,0,-2,4,-2,0
Cc1ccn2c(CNCc3cnn(C)c3)c(C(=O)N3CCCCCC3)nc2c1,67*,-11,2,1,-1
CCN(CC)c1ccc(/C=C/c2cc(-c3ccccc3)c3ccccc3n2)cc1,30*,-430,-333,320*,-141
CCC(C)NC(=O)CN1C(=O)c2cccc3cccc1c23 (stereo not given),.,-3,2,4,.
COc1ccc(-c2c(C)c3ccc(O)cc3oc2=O)cc1OC,1,-2,-5,-6,-9
Cc1ccc(C2C(C(=O)c3ccco3)=C(O)C(=O)N2c2nnc(C)s2)cc1 (stereo not given),31*,-8,8,1,34*
CCNc1c2c3c(cccc3n(C)c1=O)C(=O)c1ccccc1-2,+,.,.,.,164*
O=S(=O)(NCC(c1cccnc1)N1CCN(c2ccccc2)CC1)c1cccs1 (stereo not given),7,1,-6,0,5
O=C(NCc1ccccc1)c1cccc(COc2ccc3c(c2)CCC3)c1,1,-9,3,1,3
COc1ccc(C2CC(c3cccs3)=NN2C(=O)CSc2nc(=O)n3ccccc3n2)cc1 (stereo not given),4,-12,-4,5,8
CCCCOc1ccc(/C=C/C(=O)Nc2ccc([N+](=O)[O-])cc2C)cc1,7,-1,6,9,4
SMILES,Bcl-xL primary,RTF Ca sens inh,E coli Lon inh,cardiac RTF act,GLD-1 TGE inh
COc1cc(/C=C2/S/C(=N/S(=O)(=O)c3ccccc3)NC2=O)c([N+](=O)[O-])cc1OC,40*,-11,0,6,20
O=C1C=CC(=O)N1Cc1cccnc1,.,1,1,-1,.
O=C(O)c1ccccc1C(=O)N1CCN(c2ccccc2)CC1,3,-8,-6,3,8
Cc1ccccc1C(=O)N1CC(=O)Nc2ccc(F)cc2C1c1ccc(F)cc1 (stereo not given),86*,1,3,-3,-1
O=C(Oc1ccc(C(=S)N2CCC(O)CC2)cc1)c1ccc(Cl)cc1,100*,4,3,-3,7
CCOC(=O)CSc1nnc(-c2ccc(Cl)cc2Cl)o1,1,-19,2,4,-8
CCCCn1c(N)c(Br)c(=O)[nH]c1=O,3,0,-3,3,-7
Cc1noc(C)c1S(=O)(=O)NCCCN1CCN(Cc2ccccc2)CC1,5,.,.,.,3
CCCCNC(=O)CN1CCC2(O)CCCCC2C1c1ccccc1OC (stereo not given),15,-8,-4,5,79*
Nc1cc(Nc2ccc(Br)cc2)nc(N)n1,53*,-8,1,4,18
Cc1cc(C(=O)N/N=C/c2cc(Br)c(Br)o2)n[nH]1,15,-6,-14,5,4
CCC(=O)OC1(C)C(=O)C=C2C=C(CCCCNC(=O)OC(C)(C)C)OC=C2C1=O (stereo not given),26,.,.,.,50*
Cc1noc(C)c1COc1ccccc1C(=O)Nc1cccc(S(=O)(=O)N(C)C)c1,4,3,1,-3,8
Cc1ccc(-c2cc(C(=O)NCc3ccco3)c3ccccc3n2)s1,-2,-11,-14,-4,0
CC(=NNC(=O)c1ccncc1)c1ccc2ccccc2c1O,.,-66,i,48*,.
O=c1[nH]c(C(Cl)Cl)nc2sc3c(c12)CCN(Cc1ccccc1)C3,78*,-5,-41,6,23
COc1ccc(N2CCN(Cc3oc(CO)cc(=O)c3O)CC2)cc1,53*,-7,-10,-8,22
Cc1noc(C)c1COc1cccc(C(=O)NCc2cccc(Cl)c2)c1,-1,0,-6,1,4
CCCn1c(SCC(=O)NC2CCC(C)CC2)n[nH]c1=O (stereo not given),41*,1,2,3,10
O=C(Nc1cccc(C(F)(F)F)c1)C1CCN(S(=O)(=O)c2ccc(N3CCCC3=O)cc2)CC1,8,-1,6,-5,0
CCN(CC)c1ccc2cc(C(=O)Nc3ccccn3)c(=O)oc2c1,-46,-32,-120,53*,-162
CN(C)c1ccc(/C=C/C=C2/SC(=S)N(c3ccccc3)C2=O)cc1,36*,-20,-92,-1,-25
COc1ccc(OC)c2nc3c(cc12)CCC3,52*,-11,-5,3,32*
CCN1C(=O)/C(=C/c2ccc(N3CCCC3)cc2)NC1=S,-35,-181,i,151*,-99
CCC1CCCCN1CCCNC(=O)CSc1nc2nc(C)c(Cc3ccccc3Cl)c(C)n2n1 (stereo not given),4,2,-1,-6,4
